Our source for the activity change, negative = inhibition and max response values is PubChem BioAssay (NCATS).

Results filed as inconclusive are left out. Active and inactive are the calls of the source. The call rests on the fitted dose curve.

One test is described as follows: qHTS Assay for Lipid Storage Modulators (AID 1519). On activity change, negative = inhibition: on the % scale 0 is the no-effect control and ±100 the full control effect. The note with it: Drosophila S3 cells, BODIPY lipid droplet/cell ratio, laser cytometry; at 57.5 µM (top of the series); cells loaded with oleic acid. A digest of the protocol:
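Cells seeded at 5,000 per well were treated with compounds over a concentration series and loaded with oleic acid (400 uM, as added). Lipid droplet fluorescence (488 nm excitation, 500-530 nm channel) was read by laser-scanning cytometry and normalized to 20 uM Triacsin C.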
Consider `CC1(C)C[C@@H]2C(=O)CCC3O[C@@]3(C)CCC21` (stereo partly drawn), for which the activity change, negative = inhibition is 3.76% (inactive). The same measure, in the same setting: under `CC1(C)CC23C(=O)CCC(O)C2(C)CCC13` (stereo not drawn) stands 0.112% (inactive). As for `COc1cc2cc[n+]3cc4c(OC)c(OC)ccc4cc3c2cc1OC`, the activity change, negative = inhibition was 10.9% (inactive). The same measure, in the same setting: the value for `COc1ccc(-c2cc(=O)c3c(O)c(OC)c(OC)c(OC)c3o2)cc1OC` was -11% (inactive). The same measure, in the same setting: the value for `COC(=O)C1OC(=O)C2O[C@@]23[C@]2(C)C(OC(C)=O)CC4C(C)(C)C(=O)CC[C@]4(C)C2CC[C@@]13C` (stereo partly drawn) was -1.69% (inactive); that for `CC(=O)OC1CC2C(C)(C)C=CC(=O)[C@@]2(C)C2CC[C@@]3(C)C(c4ccoc4)OC(=O)C4OC43[C@]12C` (stereo partly drawn) was 5.35% (inactive); that for `CCOC(=O)c1c(C)cc(O)c(C=O)c1O` was 7.6% (inactive). In the case of `C[C@@H]1CCC2[C@](C)(CO)C(O)CC[C@@]2(C)[C@@]12CC[C@](CO)(CCO)O2` (stereo partly drawn), the activity change, negative = inhibition was 5.37% (inactive). On the same count and under the same terms, the value for `O=C(/C=C/c1ccccc1)c1ccc(O)cc1` was 4.07% (inactive); that for `CC(=O)OC1CC2C(C)(C)C(=O)[C@@H]3OC3[C@@]2(C)C2CC[C@]3(C)C(=CC(=O)OC3c3ccoc3)[C@]12C` (stereo partly drawn) was 2.11% (inactive).

As to `Cc1cc(=O)oc2c(O)c(O)ccc12`, the activity change, negative = inhibition was -5.44% (inactive). On the same count and under the same terms, under `COc1ccc(-c2coc3cc(OC(C)=O)cc(OC(C)=O)c3c2=O)cc1` stands -2.95% (inactive); under `COc1ccc(C(=O)c2ccc(O)cc2)c(O)c1O`, 4.3% (inactive); under `CC12CCC3C(=CCc4cc(O)ccc43)C1CCC2=O` (stereo not drawn), 5.72% (inactive).

Regarding `CC(=O)OC1CC(OC(C)=O)[C@]2(C)C(CC(=O)[C@]3(C)C2CC[C@@]2(C)C(C(=O)O)OC(=O)C4OC423)C1(C)C` (stereo partly drawn), the activity change, negative = inhibition was 3.41% (inactive). Still for that read-out and setting: under `COC1=CC(=O)C(C(=O)c2ccccc2)=CC1=O` stands 9.22% (inactive); under `CC(Oc1ccccc1)C(=O)NC1C(=O)N2C(C(=O)O)C(C)(C)S[C@@H]12` (stereo partly drawn), 7.31% (inactive). The same measure, in the same setting: under `CC(=O)O[C@](C)(CCC=C(C)C)C1CC=C(C)CC1` (stereo partly drawn) stands 3.31% (inactive).

Still in this test, the particulars now being: Drosophila S3 cells, BODIPY lipid droplet/cell ratio, laser cytometry; measured here: cell count channel max response; cells loaded with oleic acid.
As for `COc1cc(OC)c(C(C)=O)c(O)c1C`, the max response amounted to 5.25%. On the same count and under the same terms, the value for `COc1ccc(-c2coc3c(O)c(OC)ccc3c2=O)cc1` was 25.3%. In the case of `COc1cc(O)c(C)c(O)c1`, the max response was 3.91%. `C=C1CCC(=O)C(C)CCC2C1CC2(C)C` (stereo not drawn): the max response came out at 13.1%. The same measure, in the same setting: under `CCCCN1CCCCC1C(=O)Nc1c(C)cccc1C` (stereo not drawn) stands 11.8%; under `CC1(C)C(O)C=C[C@@]2(C)C1CC(=O)O[C@@]1(C)C3=CC(=O)OC(c4ccoc4)[C@]3(C)CCC21` (stereo partly drawn), 1.87%; under `C=C1C(=O)OC2CC1C(OC(C)=O)CC(C)=CCCC(C)=CCC[C@@]2(C)O` (stereo partly drawn), 10.1%. Regarding `CC1(C)CC2C1CCC1(C)OC1CCC2(C)O` (stereo not drawn), the max response was -0.415%. Turning to `C#C[C@]1(O)CCC2C3CCC4=Cc5oncc5C[C@@]4(C)C3CC[C@@]21C` (stereo partly drawn), the max response stood at 9.5%.

For `Cc1cc(O)c(C=O)c(O)c1C(=O)O`, the max response worked out at 6.58%. On to `COC(=O)CC1C(C)(C)C(OC(C)=O)[C@@]2(O)C=C3C4CC(=O)OC(c5ccoc5)[C@]4(C)CCC3[C@@]1(C)C2=O` (stereo partly drawn), for which the max response is 10.1%. Take `C=CC(C1=CC(=O)C=CC1=O)c1ccccc1` (stereo not drawn): the max response was determined as 8.2%. Same read-out and setting: the value for `CC(=O)C1CCC2C3CC(C)C4=CC(=O)CC[C@@]4(C)C3C(O)C[C@@]12C` (stereo partly drawn) was 8.18%; that for `CO[C@]12CC(COC(=O)c3cncc(Br)c3)CN(C)[C@@H]1Cc1cn(C)c3cccc2c13` (stereo partly drawn) was 10.9%; that for `CCOC(=O)C(Cc1ccc(O)cc1)NC(C)=O` (stereo not drawn) was 6.37%. On the same count and under the same terms, the value for `COc1ccc(-c2coc3cc(O)ccc3c2=O)c(OC)c1` was 3.06%; that for `COC(=O)CC1C(C)(C)C(OC(C)=O)C2CC3=C4CC(=O)OC(c5ccoc5)[C@]4(C)CCC3[C@@]1(C)C2=O` (stereo partly drawn) was 14.6%; that for `COC(=O)c1cc(OC)c(=O)c2c(OC)c(OC)ccc2c1` was -2.75%. As to `COc1cc(O)cc(OC)c1OC`, the max response was -14%.

In the case of `O=C(NC1CCCCC1)NC1CCCCC1`, the max response was 16.8%. As to `COc1ccc(CCC(=O)c2c(O)cc(OC3OC(CO)C(O)C(O)C3O[C@@H]3OC(C)C(O)C(O)C3O)cc2O)cc1O` (stereo partly drawn), the max response was determined as 3.74%. On to `CC1CC2C3CCC4=CC(=O)C=C[C@]4(C)[C@@]3(Cl)C(O)C[C@]2(C)C1(OC(=O)c1ccco1)C(=O)CCl` (stereo partly drawn), for which the max response was -6.79%. The same measure, in the same setting: under `CC1(C)C[C@@H]2C(=O)CCC3O[C@@]3(C)CCC21` (stereo partly drawn) stands 20.7%; under `CC1(C)CC23C(=O)CCC(O)C2(C)CCC13` (stereo not drawn), 8.4%.

`COc1cc2cc[n+]3cc4c(OC)c(OC)ccc4cc3c2cc1OC`: the max response came to 22.9%. Consider `COc1ccc(-c2cc(=O)c3c(O)c(OC)c(OC)c(OC)c3o2)cc1OC`, for which the max response is -6.36%. Turning to `COC(=O)C1OC(=O)C2O[C@@]23[C@]2(C)C(OC(C)=O)CC4C(C)(C)C(=O)CC[C@]4(C)C2CC[C@@]13C` (stereo partly drawn), the max response is -0.434%. `CC(=O)OC1CC2C(C)(C)C=CC(=O)[C@@]2(C)C2CC[C@@]3(C)C(c4ccoc4)OC(=O)C4OC43[C@]12C` (stereo partly drawn): the max response was -8.35%. On the same count and under the same terms, the value for `CCOC(=O)c1c(C)cc(O)c(C=O)c1O` was -4.41%. For the compound `C[C@@H]1CCC2[C@](C)(CO)C(O)CC[C@@]2(C)[C@@]12CC[C@](CO)(CCO)O2` (stereo partly drawn), the max response was found to be 11.4%. Still for that read-out and setting: under `O=C(/C=C/c1ccccc1)c1ccc(O)cc1` stands -2.42%; under `CC(=O)OC1CC2C(C)(C)C(=O)[C@@H]3OC3[C@@]2(C)C2CC[C@]3(C)C(=CC(=O)OC3c3ccoc3)[C@]12C` (stereo partly drawn), 18.2%; under `Cc1cc(=O)oc2c(O)c(O)ccc12`, -3.48%. The same measure, in the same setting: the value for `COc1ccc(-c2coc3cc(OC(C)=O)cc(OC(C)=O)c3c2=O)cc1` was 3.34%; that for `COc1ccc(C(=O)c2ccc(O)cc2)c(O)c1O` was 2.91%. On the same count and under the same terms, the value for `CC12CCC3C(=CCc4cc(O)ccc43)C1CCC2=O` (stereo not drawn) was -12.9%; that for `CC(=O)OC1CC(OC(C)=O)[C@]2(C)C(CC(=O)[C@]3(C)C2CC[C@@]2(C)C(C(=O)O)OC(=O)C4OC423)C1(C)C` (stereo partly drawn) was 10.8%; that for `COC1=CC(=O)C(C(=O)c2ccccc2)=CC1=O` was 13.1%.

Regarding `CC(Oc1ccccc1)C(=O)NC1C(=O)N2C(C(=O)O)C(C)(C)S[C@@H]12` (stereo partly drawn), the max response is 11.7%.

As for `CC(=O)O[C@](C)(CCC=C(C)C)C1CC=C(C)CC1` (stereo partly drawn), the max response is 17.9%.
